Results reported in PubChem BioAssay (NCATS).
Where “and” joins values, the source holds several entries; their conditions need not be identical. Identical values can stand only once. A number with no mark means an inactive call. Records with an inconclusive call do not appear. Calls of active or inactive are those of the source. Unless noted, calls follow the shape of the dose curve; as a rule, active = well fitted curve in the direction sought with a large enough effect; inconclusive = small, poorly fitted or top-dose-only effect, or another doubt; inactive = no such curve, though single readings can be large; an effect the other way counts as inactive or inconclusive.

Columns and labels:
[1] = qHTS assay for small molecule agonists of the antioxidant response element (ARE) signaling pathway measured by Nrf2-dependant transcriptional activity - cell viability counter screen (AID 720653; active = well fitted curve in the direction sought with a large enough effect in the repeat runs; an effect the other way counts as inactive or inconclusive; also: potency is read from the fitted curve at half-maximal effect; as to max response: % is scaled to controls: 0 for no effect and ±100 for the full control effect); settings: ARE-bla HepG2 viability, CellTiter-Glo ATP luminescence, 16 h; max response: stronger effect = lower value
How it was run: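 Cytotoxicity counter screen: intracellular ATP quantified by CellTiter-Glo luminescence in the same ARE-bla HepG2 plates, after 16 h compound exposure and a 2 h beta-lactamase substrate step.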

[2] = qHTS Assay for Identifying Gametocytocidal Compounds (AID 743244); also: potency is read from the fitted curve at half-maximal effect;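 as to max response: % is scaled to controls: 0 for no effect and ±100 for the full control effect; actives lower the fluorescent signal which means gametocytes are killed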; settings: P. falciparum 3D7 stage III-V gametocytes, alamarBlue, 72 h; max response: stronger effect = lower value
How it was run: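 In this qHTS viability screen, late-stage 3D7 gametocytes are incubated with compound for 72 h, then with alamarBlue for 24 h; reduced resorufin fluorescence marks killing.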

[3] = qHTS assay for cell viability of HEK293 cells (AID 743288); settings: ATP luminescence (CellTiter-Glo), 18 h; max response: stronger effect = lower value; also: nearly all actives have a fitted effect of over 50% in size; also: potency is read from the fitted curve at half-maximal effect; as to max response: % is scaled to controls: 0 for no effect and ±100 for the full control effect
How it was run: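 Total intracellular ATP, measured with a luciferase-coupled reagent, indicates the number of viable HEK293 cells. Exposure to test chemicals lasts 18 h at 37 C in 1,536-well format at 2,000 cells/well.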

[4] = qHTS assay for cell viability of the p53RE-bla HCT-116 cell line (AID 743292); also: nearly all actives have a fitted effect of over 55% in size; also: potency is read from the fitted curve at half-maximal effect
How it was run: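 ATP-based luminescence, 16 h compound exposure at 37 C, p53RE-bla HCT-116 cells at 4,000/well.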

[5] = qHTS assay for small molecule antagonists of the retinoid-related orphan receptor gamma (ROR-gamma) signaling pathway - cell viability counter screen (AID 720652; active = well fitted curve in the direction sought with a large enough effect in the repeat runs; an effect the other way counts as inactive or inconclusive;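 also: compound exposure lasted 16 hr before ATP read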; also: potency is read from the fitted curve at half-maximal effect)
How it was run: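 Cytotoxicity is quantified via intracellular ATP (CellTiter-Glo luminescence) in doxycycline-induced CHO ROR response element-luciferase reporter cells treated with compound for 16 hr at 37 C, 5% CO2.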

[6] = molecular target: T1, Hexokinase-4 (Homo sapiens) + Glucokinase regulatory protein (Homo sapiens) (UniProt P35557+Q14397); experiment: qHTS assay for inhibitors of recombinant human GCK-GKRP interaction: ADP-Glo assay (AID 743206);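 also: plate controls were DMSO plus enzyme for no effect and no enzyme for full effect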
T1 sequence (P35557 whole entry, looked up): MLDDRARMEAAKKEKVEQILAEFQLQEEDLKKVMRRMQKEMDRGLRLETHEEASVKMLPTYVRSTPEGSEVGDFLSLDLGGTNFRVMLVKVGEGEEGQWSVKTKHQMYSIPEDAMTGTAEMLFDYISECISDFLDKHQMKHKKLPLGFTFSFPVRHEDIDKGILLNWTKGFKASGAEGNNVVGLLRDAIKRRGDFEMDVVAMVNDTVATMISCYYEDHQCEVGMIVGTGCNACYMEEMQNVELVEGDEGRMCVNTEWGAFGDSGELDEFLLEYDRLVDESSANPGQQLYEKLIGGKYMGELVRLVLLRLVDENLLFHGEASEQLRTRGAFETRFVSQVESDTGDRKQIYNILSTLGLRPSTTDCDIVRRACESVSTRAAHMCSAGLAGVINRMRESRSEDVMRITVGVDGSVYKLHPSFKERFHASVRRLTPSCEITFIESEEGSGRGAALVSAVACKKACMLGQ
T1 sequence (Q14397 whole entry, looked up): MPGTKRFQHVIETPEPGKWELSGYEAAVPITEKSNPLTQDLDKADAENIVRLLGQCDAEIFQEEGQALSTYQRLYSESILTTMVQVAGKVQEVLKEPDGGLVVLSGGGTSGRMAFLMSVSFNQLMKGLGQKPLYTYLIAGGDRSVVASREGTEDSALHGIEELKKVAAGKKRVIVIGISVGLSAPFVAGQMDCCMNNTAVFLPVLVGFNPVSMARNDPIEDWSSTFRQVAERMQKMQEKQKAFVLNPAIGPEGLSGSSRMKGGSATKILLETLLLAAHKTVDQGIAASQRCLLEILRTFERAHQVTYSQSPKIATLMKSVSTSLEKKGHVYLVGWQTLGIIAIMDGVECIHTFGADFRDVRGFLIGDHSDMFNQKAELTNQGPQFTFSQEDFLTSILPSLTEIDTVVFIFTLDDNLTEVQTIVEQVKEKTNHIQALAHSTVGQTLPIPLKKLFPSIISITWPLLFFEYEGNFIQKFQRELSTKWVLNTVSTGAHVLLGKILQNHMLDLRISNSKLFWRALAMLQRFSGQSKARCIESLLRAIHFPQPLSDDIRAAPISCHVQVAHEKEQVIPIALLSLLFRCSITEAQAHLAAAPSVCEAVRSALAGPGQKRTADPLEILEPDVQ
How it was run: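 GST-GCK and FLAG-GKRP (15 nM each in the dispensed mix, with 2 uM S6P) react with 0.4 mM ATP and 5 mM glucose (final) in Hepes pH 7.6 for 60 min at room temperature. ADP is measured by ADP-Glo luminescence.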

[7] = molecular target: T1, Hexokinase-4 (Homo sapiens) + Glucokinase regulatory protein (Homo sapiens); experiment: qHTS assay for inhibitors of recombinant human GCK-GKRP interaction: HTRF assay (AID 743207);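 also: 0% = DMSO with GCK present and -100% = DMSO wells lacking GCK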
How it was run: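 After 60 min equilibration at room temperature with anti-FLAG XL665 and anti-GST antibodies, FRET ratio (665/615 nm, excitation 320 nm) was read. Proteins: GST-GCK and FLAG-GKRP, each 5 nM, plus 2 uM S6P, pH 7.1 buffer; GCK-free wells define minimum signal.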

In the case of O=c1[nH]c(=O)n(Cl)c(=O)n1Cl, the max response [1] is reported as -11%, the max response [2] is reported as 6.71% and the max response [3] is reported as -3.48%. The Potency [4] was “inactive”.
In the case of O=C(O)C(Cl)(Cl)Cl, the Potency [5] is reported as “inactive”, the max response [1] is reported as -1.81% and -2.86% and the max response [2] is reported as 5.93%. The max response [3] was 7.06% and 1.52% and the Potency [4] was “inactive”.
For CCCCCl, the Potency [5] was “inactive”, the max response [1] was -3.38% and the max response [2] was 3.57%. For the same molecule, the max response [3] was -0.598% and the Potency [4] was “inactive”.
For N#CN, the max response [1] was -18.5%, the max response [2] was 10.9% and the max response [3] was -11.1%. For the same molecule, the Potency [4] was “inactive”.
For Clc1ccccc1Cl, the Potency [5] was “inactive”, the max response [1] was 1.42% and the max response [2] was 10.6%. The max response [3] was 2.94% and the Potency [4] was “inactive”.
In the case of Oc1cc(Cl)c(Cl)cc1Cl, the Potency [5] is reported as “inactive”, the max response [1] is reported as 4.14% and 5.09% and the max response [2] is reported as 4.45%. The max response [3] was -2.85% and 0.876% and the Potency [4] was “inactive”.
For S=C=S, the Potency [5] was “inactive”, the max response [1] was -6.45% and the max response [2] was -5.35%. The max response [3] was -4.58% and the Potency [4] was “inactive”.
O=C(NCNC(=O)NC1C(=O)NC(=O)N1CO)NC1C(=O)NC(=O)N1CO (configuration not stated) showed a max response [1] of 1.81%, a max response [2] of 20.5% and a max response [3] of -3.93%. For the same molecule, the Potency [4] was “inactive”.
For C[CH2][Hg][S]c1ccccc1C(=O)O, the Potency [1] was 44.7 µM (active), the Potency [2] was 1.41 µM (active) and the Potency [3] was 50.1 µM (active). For the same molecule, the Potency [4] was 15.8 µM (active).
For ClC=C(Cl)Cl, the Potency [5] was “inactive”, the max response [1] was -6.12% and -5.8% and the max response [2] was -0.112%. The max response [3] was 5.41% and -9.88% and the Potency [4] was “inactive”.
In the case of [O]=[Cd], the Potency [5] is reported as “inactive”, the max response [1] is reported as -0.962% and the max response [3] is reported as 3.33%. The Potency [4] was “inactive”.
For [O]=[Cr](=[O])([OH])[O][Cr](=[O])(=[O])[OH], the Potency [5] was 11.9 µM (active), the max response [1] was -23.9% and the max response [2] was 21.1% and 18.4%. For the same molecule, the Potency [3] was 39.8 µM (active) and 15.8 µM (active) and the Potency [4] was 31.6 µM (active) and 25.1 µM (active) and 22.4 µM (active).
In the case of CC(C)(C)c1cc(O)ccc1O, the Potency [5] is reported as “inactive”, the max response [1] is reported as 21.5% and -0.658% and -3.53% and the Potency [2] is reported as 31.6 µM (active) and 3.55 µM (active). For the same molecule, the max response [3] was -11% and 8.59% and 5.79% and the Potency [4] was “inactive”.
With ClCC1CO1 (configuration not stated) the Potency [5] was “inactive”, the max response [1] was -2.98% and the max response [2] was 11.4%. For the same molecule, the max response [3] was 3.04% and the Potency [4] was “inactive”.
Work on C#CCN1CC(=O)N(COC(=O)C2C(C=C(C)C)C2(C)C)C1=O (configuration not stated) yielded a max response [1] of 2.56%, a max response [2] of 21.2% and a max response [3] of -15.4%. For the same molecule, the Potency [4] was “inactive”.
For C[C@H]1CC[C@@H]2[C@@H](C)[C@H]3[C@H](C[C@H]4[C@@H]5CC=C6CC(O[C@@H]7O[C@H](CO)[C@H](O)[C@H](O[C@@H]8O[C@H](CO)[C@@H](O)[C@H](O)[C@H]8O)[C@H]7O[C@H]7O[C@@H](C)[C@H](O)[C@@H](O)[C@H]7O)CC[C@]6(C)[C@H]5CC[C@]34C)N2C1 (some centres not stated), the Potency [5] was 18.8 µM (active), the Potency [1] was 44.7 µM (active) and the max response [2] was -0.257%. For the same molecule, the Potency [3] was 12.6 µM (active) and the Potency [4] was 70.8 µM (active).
For COC1=CC(=O)O[C@@H](/C=C/c2ccccc2)C1, the Potency [5] was “inactive”, the max response [1] was 4.02% and the max response [3] was -13.6%. The Potency [4] was “inactive”.
In the case of COc1ccc2c(c1OC)C(=O)OC2C1c2cc3c(cc2CCN1C)OCO3 (configuration not stated), the Potency [5] is reported as “inactive”, the max response [1] is reported as -15.1% and the max response [3] is reported as -5.26%. The Potency [4] was “inactive”.
With O=[N+]([O-])c1ccccc1 the Potency [5] was “inactive”, the max response [1] was -3.95% and -3.49% and the max response [3] was -0.844% and 8.43%. For the same molecule, the Potency [4] was “inactive”.
In the case of CC[C@H](C)[C@H]1O[C@]2(C=C[C@@H]1C)C[C@@H]1C[C@@H](C/C=C(\C)[C@@H](O[C@H]3C[C@H](OC)[C@@H](O[C@H]4C[C@H](OC)[C@@H](O)[C@H](C)O4)[C@H](C)O3)[C@@H](C)/C=C/C=C3\CO[C@@H]4[C@H](O)C(C)=C[C@@H](C(=O)O1)[C@]34O)O2, the Potency [1] is reported as 39.8 µM (active) and the max response [2] is reported as -7.27%.
For CCOC(=O)c1ccccc1C(=O)OCC, the Potency [5] was “inactive”, the max response [1] was 8.89% and -10.7% and -8.42% and the max response [2] was 6.33%. The max response [3] was -2.28% and 4.29% and 3.24% and the Potency [4] was “inactive”.
With O=Cc1ccco1 the Potency [5] was “inactive”, the max response [1] was -4.31% and the max response [2] was 5.14%. The max response [3] was 6.18% and the Potency [4] was “inactive”.
In the case of O=C1C=CC(=O)C=C1, the Potency [5] is reported as 26.6 µM (active), the outcome [6] is reported as “inactive” and the outcome [7] is reported as “inactive”. For the same molecule, the max response [2] was 4.21% and the Potency [4] was “inactive”.
With O=C1C[C@@H]2OCC=C3CN4CC[C@]56c7ccccc7N1[C@H]5[C@H]2[C@H]3C[C@H]46 the max response [1] was -11.2%, the max response [2] was 1.95% and the max response [3] was -21.9%. For the same molecule, the Potency [4] was “inactive”.
With C[C@]12CCC(=O)C[C@@H]1CC[C@@H]1[C@@H]2CC[C@]2(C)[C@@H](O)CC[C@@H]12 the Potency [5] was “inactive”, the max response [1] was -16.7% and -5.79% and the max response [2] was 17.9%. The max response [3] was -9.61% and -12.6% and the Potency [4] was “inactive”.
For O=CC=O, the Potency [5] was “inactive”, the max response [1] was 0.354% and the max response [2] was 1.75%. For the same molecule, the max response [3] was -6.19% and the Potency [4] was “inactive”.
